Assays:
Experiment in all cases: PBM binding z-score (relative to random genomic background probes); higher = stronger binding; sequences stand for … in GC…GCGATTGACAGCGTAGAATGAAGG
[1] = tested on: FXR:RXRa (NR concentration 270 nM, RXRa partner concentration 90 nM)
Method in brief: (§1)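 Random background probes are the reference for binding z-scores. These scores derive from regression-normalized fluorescence on custom Agilent 4×180K protein-binding microarrays incubated 1 h with ligand-free nuclear receptor dimers. Binding was detected with antibodies against each partner (one per run).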

[2] = tested on: LXRa:RXRa (NR concentration 270 nM, RXRa partner concentration 90 nM)
Method in brief: as §1

[3] = tested on: LXRa homodimer (NR concentration 270 nM)
Method in brief: as §1

[4] = tested on: LXRb:RXRa (NR concentration 270 nM, RXRa partner concentration 90 nM)
Method in brief: as §1

[5] = tested on: LXRb homodimer (NR concentration 270 nM)
Method in brief: as §1

[6] = tested on: PPARa:RXRa (NR concentration 270 nM, RXRa partner concentration 90 nM)
Method in brief: as §1

[7] = tested on: PPARg:RXRa (NR concentration 180 nM, RXRa partner concentration 90 nM)
Method in brief: as §1

[8] = tested on: PPARg:RXRa 270nM:90nM, anti-RXR (NR concentration 270 nM, RXRa partner concentration 90 nM)
Method in brief: as §1

[9] = tested on: PPARg:RXRa 30nM:10nM, anti-RXR (NR concentration 30 nM, RXRa partner concentration 10 nM)
Method in brief: as §1

[10] = tested on: PPARg:RXRa 90nM:30nM, anti-RXR (NR concentration 90 nM, RXRa partner concentration 30 nM)
Method in brief: as §1

[11] = tested on: PPARg:RXRa DBDmut IVT, anti-RXR (DBD mutation: RXRa K156A/R161A, NR concentration 270 nM, RXRa partner concentration 90 nM)
Method in brief: as §1

[12] = tested on: PPARg:RXRa IVT, anti-PPARg (NR concentration 270 nM, RXRa partner concentration 90 nM)
Method in brief: as §1

[13] = tested on: PPARg DBDmut:RXRa IVT, anti-PPARg (DBD mutation: PPARg1 K132A/R137A, NR concentration 270 nM, RXRa partner concentration 90 nM)
Method in brief: as §1

[14] = tested on: PPARg DBDmut IVT, anti-PPARg (DBD mutation: PPARg1 K132A/R137A, NR concentration 270 nM)
Method in brief: as §1

[15] = tested on: PPARg homodimer (NR concentration 180 nM)
Method in brief: as §1

[16] = tested on: PXR:RXRa (NR concentration 270 nM, RXRa partner concentration 90 nM)
Method in brief: as §1

[17] = tested on: PXR homodimer (NR concentration 270 nM)
Method in brief: as §1

[18] = tested on: RARa:RXR (NR concentration 270 nM, RXRa partner concentration 90 nM)
Method in brief: as §1

[19] = tested on: RARa homodimer (NR concentration 270 nM)
Method in brief: as §1

[20] = tested on: RARb:RXRa (NR concentration 270 nM, RXRa partner concentration 90 nM)
Method in brief: as §1

Row | Sequence | PBM binding z-score [1] | PBM binding z-score [2] | PBM binding z-score [3] | PBM binding z-score [4] | PBM binding z-score [5] | PBM binding z-score [6] | PBM binding z-score [7] | PBM binding z-score [8] | PBM binding z-score [9] | PBM binding z-score [10] | PBM binding z-score [11] | PBM binding z-score [12] | PBM binding z-score [13] | PBM binding z-score [14] | PBM binding z-score [15] | PBM binding z-score [16] | PBM binding z-score [17] | PBM binding z-score [18] | PBM binding z-score [19] | PBM binding z-score [20]
1 | AATACAGGGTCATCCTAGGCCAGAGTACGCACAG | 7.59 | 6.64 | 3.26 | 5.25 | 1.72 | 6.4 | 6.74 | 5.93 | 2.82 | 4.48 | 2.5 | 4.16 | 1.89 | 1.39 | 2.39 | 5 | 0.711 | 4.8 | 1.41 | 4.46
2 | ATCTCTAGGTAACAAGTACAGTGAAAGAGAGGAC | 0.404 | 0.297 | 0.245 | -0.0374 | 0.894 | 0.308 | 1.33 | 1.36 | 0.696 | 1.02 | 2.78 | 2.91 | 1.63 | 0.83 | 0.76 | 0.221 | 0.657 | 0.485 | 1.28 | 0.624
3 | GCTAGTTGGTTAGTAAAAGGTCACACACCGGTCG | 2.97 | 4.33 | 4.85 | 4.1 | 1.08 | 4.6 | 2.08 | 3.55 | 1.87 | 3.47 | 0.595 | 2.29 | 0.167 | 0.647 | 4.26 | 5.09 | 1.29 | 6.05 | 3.17 | 3.99
4 | CAAACTAGGTCAATGGTCAAAGTCGAGCCAACCA | 3.39 | 2.76 | 0.566 | 2.15 | 0.29 | 5.6 | 9.78 | 8.03 | 7.9 | 8.7 | 8.19 | 8.52 | 2.18 | 0.945 | 1.27 | 1.38 | 0.195 | 2.25 | 0.441 | 3.9
5 | TCGAGTAGGTTACCAAGGGGGCATTCAGCTTTCT | 1.44 | 4.34 | 0.768 | 4.55 | 6.02 | 2.95 | 1.48 | 3.04 | 2.18 | 2.74 | 3.32 | 4.07 | 4.92 | 5.1 | 1.17 | 2.98 | 0.477 | 2.6 | -0.167 | 1.98
6 | CCTACTAGTTGACCATAAGGGCAACCGAAGCTCG | 0.832 | 0.281 | 0.276 | 0.306 | 0.518 | 0.516 | 0.418 | 0.311 | -0.164 | 0.0805 | 0.2 | 0.479 | 0.235 | -0.627 | 1.22 | 0.406 | 0.317 | 0.81 | 1.01 | 1.39
7 | ATCTCTCGGTAAGACTCAGTTCAGTGAAGAACGC | 0.549 | 0.674 | 0.845 | 0.602 | 1.47 | 0.3 | -0.175 | 0.19 | 0.114 | 0.251 | 0.0945 | 0.262 | 0.647 | 0.946 | 1.35 | 1.2 | 1.82 | 0.858 | 1.21 | 0.565

From the supplement of paper PMC6555819
